Source: PubChem BioAssay (NCI)
Compounds without any hit were thinned out: in the full panel of roughly 83,000, 20% have a hit.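 Method: cells in 96-well plates; compound added at one concentration; 48 h incubation; percent growth measured; values under 10 scored active.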 The source made the active and inactive calls.

System: NCI-H460 lung
Test: NCI-60 one-dose screen, 48 h (100 = growth as untreated, 0 = no growth, -100 = all killed)
Conditions: 10 µM unless noted
Experimental: Growth inhibition of the NCI-H460 human Non-Small Cell Lung tumor cell line is measured as a screen for anti-cancer activity. Cells are grown in 96 well plates and exposed to the test compound for 48 hours. Compounds are tested at a single concentration, which is 10^-5 M for most compounds. The reported endpoint is percent growth (GI% or GIPRCNT), where numbers from 0 - 100% represent growth inhibition, and numbers from -100% - 0 represent cell death. For example, a value of 40 represents 60% growth inhibition. A value of 0 means no net growth occurred over the course of the experiment. A value of -40 indicates 40% of cells at the beginning of the experiment died by the end of the experiment. A value of -100 means all cells are dead at the end of the experiment.
NCI-60 Human Tumor Cell Lines Screen was performed using the standard one-dose NCI protocol, which is described in more detail at https://dtp.cancer.gov/discovery_development/nci-60/default.htm.
Compounds with GIPRCNT values below 10 were considered active. Activity score was based on GIPRCNT using the following formula: […]
Score is 0 for GIPRCNT values of 100 or above, 50 for GIPRCNT values of 0, and 100 for GIPRCNT values of -100.

| Structure (SMILES) | growth |
| --- | --- |
| Cc1cc(C)c(N2C(=O)CC(Nc3ccc(Cl)cc3Cl)C2=O)c(C)c1 (stereo not given) | 105% (inactive) |
| NC(N)=Nc1ccc(Nc2cccc(Nc3ccc(Cl)c(C(F)(F)F)c3)c2)cn1 | -23.9% (active) |
| O=C1CCCC2=C1C(c1c[nH]c3ccc(Br)cc13)Cc1cc(Br)ccc1N2 (stereo not given) | 17.3% (inactive) |
| O=C1Nc2ccccc2/C1=C/c1ccc(COCC2CO2)n1-c1ccc(O)cc1 (stereo not given) | 113% (inactive) |
| CN1CCN(Cc2ccc(NC(=O)c3cncc(C#Cc4cnc5ccc(NCCCO)nn45)c3)cc2C(F)(F)F)CC1 | -85.6% (active) |
| CCO/C=N/C1=C(C#N)C(c2ccc(OC)cc2)c2sc3c(CC)cccc3c2O1 (stereo not given) | 9.18% (active) |
| Brc1ccccc1/C=N/Nc1nc(N/N=C/c2ccccc2Br)nc(N2CCOCC2)n1 | 103% (inactive) |
| O=S(=O)(NCCNc1nccc(-n2cnc3ccccc32)n1)c1ccc(Cl)cc1 | 103% (inactive) |
| NS(=O)(=O)c1ccc(-n2cc(-c3cccc(NC(=O)c4ccc(N5CCOCC5)c(C(F)(F)F)c4)c3)nn2)cc1 | 50.7% (inactive) |
| N=c1c2cc(-c3ccccc3)oc2ncn1/N=C/c1ccc(Cl)cc1 | 6.07% (active) |
| O=C(Nc1ccc(Br)cc1)Nc1nc2ccc([N+](=O)[O-])cc2s1 | -3.34% (active) |
| FC(F)(F)c1cc(Nc2cccc(Oc3ccc(NC4=NCCN4)nc3)c2)ccc1Cl | -69.2% (active) |
| COc1ccccc1-n1cc(C#N)c(N)c1C(=O)c1ccc(Cl)cc1 | 87.8% (inactive) |
| CCO/C=N/C1=C(C#N)C(c2ccc(F)cc2)c2sc3c(C)cccc3c2O1 (stereo not given) | 4.32% (active) |
| CCc1cccc2c3c(sc12)C(c1ccc(OC)cc1)C(C#N)=C(/N=C/c1ccc(Cl)cc1)O3 (stereo not given) | 11.5% (inactive) |
| O=C1CCCc2nc(Nc3ccc(S(=O)(=O)Nc4ccc([N+](=O)[O-])cc4)cc3)ncc21 | 103% (inactive) |
| Cn1ccnc1C(=O)/C=C/c1ccc(CNC(=O)c2ccc(S(F)(F)(F)(F)F)cc2)cc1 | -18.1% (active) |
| COc1ccc([C@H]2c3[nH]c4ccccc4c3C[C@H]3C(=O)N(C4CCN(Cc5c(Cl)cccc5Cl)CC4)CC(=O)N23)c(OC)c1 | 99.1% (inactive) |
| CCCCNNC(=O)c1ccc(-c2cccc(F)c2F)cc1 | 30% (inactive) |
| COc1cc(Cn2cc3c(c2)-c2onc(CN4CCCC4)c2CC3)cc(OC)c1OC | 109% (inactive) |

| Structure (SMILES) | growth |
| --- | --- |
| CCn1c2ccccc2c2cc(-n3nncc3-c3ccccc3)ccc21 | 0.528% (active) |
| CC(C)(C)c1ccc(C(=O)Nc2nc3ccc(O)cc3s2)cc1 | 19.1% (inactive) |
| O=C(CCn1c[n+](CC(=O)c2ccc(-c3ccccc3)cc2)c2ccccc21)Nc1cccc2cccnc12 | 55.3% (inactive) |
| CNC(=O)c1cc(Oc2ccc3nc(NC(=O)c4cccc(OC(F)(F)F)c4)sc3c2)ccn1 | 75.1% (inactive) |
| COc1ccc(/C=C(\C#N)C(=O)N2c3ccccc3Sc3ccc(SC)cc32)cc1F | 94.4% (inactive) |
| CCN(CC)c1cn(-c2ccc(S(N)(=O)=O)cc2)nn1 | 106% (inactive) |
| COc1ccc(CCOc2cc3c(cc2OC)CCN(C(=O)NCc2cocn2)C3c2ccc(C)cc2C)cc1 (stereo not given) | 3.64% (active) |
| Cn1ccnc1C(=O)/C=C/c1ccc(CNC(=O)c2ccc(Cl)cc2)cc1 | -18.9% (active) |
| NC(N)=Nc1ccc(Oc2cccc(Nc3ccc(Br)c(C(F)(F)F)c3)c2)cn1 | -76.9% (active) |
| N#Cc1c(Nc2ccccc2)nn2c(-c3ccc([N+](=O)[O-])cc3)ccnc12 | 99.3% (inactive) |
| CN(C)CCN(C)c1ccc2ncc(C#Cc3cncc(C(=O)Nc4ccc(CN5CCN(C)CC5)c(C(F)(F)F)c4)c3)n2n1 | -76% (active) |
| COc1ccc(N2C(=O)c3cc(Cl)ccc3NC2SCc2ccccc2)cc1 (stereo not given) | 109% (inactive) |
| Cc1ccc(NC(=O)CNc2cc(C(N)=O)cc(F)c2C)c(Cl)c1 | 102% (inactive) |
| c1ccc(C(c2nc3ncncc3[nH]2)N2CSc3nc4ccccc4n3C2)cc1 (stereo not given) | 107% (inactive) |
| COc1ccc(NC(=O)Nc2ccc3c(ccn3C(=O)c3cccc(F)c3)c2)cc1 | 31.7% (inactive) |
| COC(=O)c1[nH]nc2c1C1(C(=O)c3cccc4cccc1c34)C(C#N)=C(N)O2 (stereo not given) | 105% (inactive) |
| COc1cc(OC)c(S(N)(=O)=O)cc1C(C)=O | 107% (inactive) |
| CCCC(=O)NC(c1cccnc1)c1cc(C(C)(C)C)c2cccnc2c1O (stereo not given) | 3.55% (active) |
| Nn1c(N/N=C/c2nc3ccccc3s2)n[nH]c1=S | 110% (inactive) |
| COc1cc(-c2nc(SC(C)C)n(C(C)C)c(=O)c2C#N)ccc1OCc1ccccc1 | 21% (inactive) |
